# Source: PubChem BioAssay (NCI)
# About 83,000 compounds went through this panel and 20% of them were active in at least one assay; those are over-represented in the sample as a whole.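 Treatment: one concentration, 48 hours, 96-well format. Scoring: percent growth, with anything below 10 considered active.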 Unmarked numbers belong to inactive results. Calls of active or inactive are those of the source.
# Test system: UO-31 renal
# Experiment: NCI-60 one-dose screen, 48 h (100 = growth as untreated, 0 = no growth, -100 = all killed)
# Conditions: 10 µM unless noted
row,Structure (SMILES),growth
1,Cn1cc(-c2noc(C(=O)c3cn(C)c4ncccc34)n2)c2ccccc21,75.9%
2,Cc1cc(NN=C(c2ccc(O)cc2)c2ccc(O)cc2)c([N+](=O)[O-])cc1[N+](=O)[O-],6.74% (active)
3,O=C(C[n+]1ccn(CC(OCc2ccc(Cl)cc2Cl)c2ccc(Cl)cc2Cl)c1)c1ccc(F)cc1 (stereo not given),84.1%
4,COc1cc(-c2nc(SCCC(C)C)nc(Nc3ccc(S(N)(=O)=O)cc3)c2C#N)cc(OC)c1OC,14.7%
5,CC(C)=CCC[C@](C)(O)[C@H]1CC[C@]2(C)[C@@H]1CC[C@@H]1[C@@]3(C)CC[C@H](OC(=O)CCC(=O)O)C(C)(C)[C@@H]3CC[C@]12C,19.5% [100 µM]
6,C=C(C)[C@@H]1CC[C@]2(C)[C@H](CC[C@@H]3[C@@H]([C@@](C)(O)CCC=C(C)C)CC[C@]32C)[C@@]1(C)CCC(=O)O,-93.1% [100 µM] (active)
7,O=C(CCN1CCCCC1)c1ccc2ccccc2c1,77.1%
8,O=C(N/N=C/c1c(Cl)cccc1Cl)c1cccc(Nc2ccnc(C(F)(F)F)c2)c1,77.4%
9,CCc1ccc(C2=C/C(=C/c3ccccc3)C(=O)N2CCc2ccc(S(N)(=O)=O)cc2)cc1,68.4%
10,COc1cc2c(cc1OCCCCCOc1ccc(-n3c(C)nc4ccccc4c3=O)cc1)N=C[C@@H]1CCCN1C2=O,2.91% (active)
11,CCN(CCO)CCC(=O)c1ccc([N+](=O)[O-])cc1,75%
12,COc1c(B(O)O)cccc1-c1nc2ccc3[nH]ncc3c2c2c1CCC2,23.5%
13,Cc1ccc(-c2cc(O)c(-c3ccc(C)cc3C)cc2O)c(C)c1,64.5%
14,C=C(C)[C@@H]1CC[C@]2(c3ncc(C)o3)CC[C@]3(C)[C@H](CC[C@@H]4[C@@](C)(CCC#N)[C@H](C(=C)C)CC[C@]43C)[C@@H]12,-94.4% [100 µM] (active)
15,Nc1nc(Nc2ccccc2)c2ncn(Cc3ccc4c(c3)OCO4)c2n1,49.3%
16,CC(=O)OC[C@]12CC[C@@H](C(=O)CBr)[C@@H]1[C@H]1CC[C@@H]3[C@@]4(C)CCCNC(C)(C)[C@@H]4CC[C@@]3(C)[C@]1(C)CC2,-99.3% [100 µM] (active)
17,C[C@@H]1C[C@H]2C(=O)O[C@@H](C)[C@H](NC(=O)[C@H](Cc3cc(F)cc(F)c3)NC(=O)Nc3ccc(Cl)cc3F)C(=O)N3C[C@H](O)C[C@H]3C(=O)N3CCN(C)C[C@H]3C(=O)N[C@@H](C)C(=O)N2C1,83%
18,COC(=O)C(=Cc1ccccc1[N+](=O)[O-])C(=O)OC,31.2%
19,CC1Cc2c(Cl)ncnc2N(C)c2ccc(Cl)cc21 (stereo not given),19.6%
20,CC1(C(=O)O)CCC(N)(C(=O)O)C1(C)C (stereo not given),86.5%
